# Legend:
# [1] = biological target: Histone H2A type 1 (UniProt P06897); test: cross-linking mass spectrometry
# [2] = biological target: Histone H3.2 (UniProt P84233); test: cross-linking mass spectrometry
# [3] = biological target: Histone H4 (UniProt P62799); test: cross-linking mass spectrometry
# [4] = biological target: Transcription elongation factor A protein 1 (UniProt P23193); test: cross-link between two proteins; cross-linking mass spectrometry
# [5] = biological target: Histone H3.2 (UniProt P84233); test: as above
# [6] = biological target: DNA-directed RNA polymerase II subunit RPB7 (UniProt P62487); test: as above
# [7] = biological target: Histone H2A type 1 (UniProt P06897); test: as above
# [8] = biological target: Histone H2B 1.1 (UniProt P02281); test: as above
# [9] = biological target: Transcription elongation factor SPT4 (UniProt P63272); test: cross-link between two proteins; cross-linking mass spectrometry; two-hybrid or complementation screen
substance,measurement,setting,value
"Histone H2B 1.1, P02281",listed as a hit,[1],yes
same,listed as a hit,[2],yes
same,listed as a hit,[3],yes
"Histone H2A type 1, P06897",listed as a hit,[2],yes
same,listed as a hit,[3],yes
same,listed as a hit,[4],yes
"DNA-directed RNA polymerase II subunit RPB7, P62487",listed as a hit,[5],yes
"Transcription elongation factor SPT5, O00267",listed as a hit,[6],yes
same,listed as a hit,[7],yes
same,listed as a hit,[8],yes
same,listed as a hit,[5],yes
same,listed as a hit,[9],yes
"Transcription elongation factor A protein 1, P23193",listed as a hit,[5],yes
"Histone H4, P62799",listed as a hit,[5],yes

# From publication PMC11062913
